# Out of some 310,000 compounds screened, about 14,000 (4.5%) showed an effect of 50% or more. Effects have a minus sign here. The full list was thinned out, with strong results kept by preference.
# Biological target: human ether-à-go-go-related gene (hERG) potassium channel (human, UniProt Q12809)
# Test: primary screen, population patch clamp on CHO cells stably expressing hERG; higher = less effect of the substance
# 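Note: peak tail current of the secondary pulse compared with the same well before compound.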
# human ether-à-go-go-related gene (hERG) potassium channel, sequence (Q12809 whole entry, looked up): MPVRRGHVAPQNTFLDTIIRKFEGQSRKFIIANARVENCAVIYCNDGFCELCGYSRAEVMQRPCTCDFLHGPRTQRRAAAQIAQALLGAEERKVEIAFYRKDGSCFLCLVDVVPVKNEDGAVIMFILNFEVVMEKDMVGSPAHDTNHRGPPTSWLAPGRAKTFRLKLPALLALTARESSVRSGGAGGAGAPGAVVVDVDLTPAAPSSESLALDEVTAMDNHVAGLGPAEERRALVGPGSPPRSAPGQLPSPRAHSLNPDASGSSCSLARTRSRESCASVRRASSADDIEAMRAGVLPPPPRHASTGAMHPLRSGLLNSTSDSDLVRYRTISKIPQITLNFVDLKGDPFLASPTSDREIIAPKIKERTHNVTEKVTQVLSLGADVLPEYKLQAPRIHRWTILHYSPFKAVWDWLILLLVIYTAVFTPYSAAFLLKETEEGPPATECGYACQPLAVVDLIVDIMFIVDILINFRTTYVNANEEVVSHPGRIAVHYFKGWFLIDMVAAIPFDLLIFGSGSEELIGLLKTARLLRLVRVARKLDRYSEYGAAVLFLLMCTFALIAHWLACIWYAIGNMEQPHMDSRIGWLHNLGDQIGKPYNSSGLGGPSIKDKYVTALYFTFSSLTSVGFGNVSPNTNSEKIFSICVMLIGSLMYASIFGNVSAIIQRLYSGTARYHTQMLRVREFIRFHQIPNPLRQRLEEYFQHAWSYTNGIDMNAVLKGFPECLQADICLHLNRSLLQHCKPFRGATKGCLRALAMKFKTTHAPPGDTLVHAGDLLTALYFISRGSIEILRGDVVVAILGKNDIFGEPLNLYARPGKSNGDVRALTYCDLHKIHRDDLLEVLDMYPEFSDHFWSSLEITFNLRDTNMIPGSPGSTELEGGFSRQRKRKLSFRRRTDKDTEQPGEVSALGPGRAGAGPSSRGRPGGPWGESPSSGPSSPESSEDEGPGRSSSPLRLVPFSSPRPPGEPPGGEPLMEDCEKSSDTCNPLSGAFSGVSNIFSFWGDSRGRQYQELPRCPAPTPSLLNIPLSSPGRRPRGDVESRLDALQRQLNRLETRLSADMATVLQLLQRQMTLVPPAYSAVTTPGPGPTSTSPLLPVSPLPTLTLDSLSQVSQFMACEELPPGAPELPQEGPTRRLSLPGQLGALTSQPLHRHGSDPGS
row,Structure (SMILES),"hERG current change (%, negative = inhibition) at 10uM [%]"
1,COc1ccc(NC(=O)CSc2nc3ccccc3c(=O)n2CCNC(C)=O)c(OC)c1,-25.1
2,O=C(Oc1ccc2ccccc2c1)c1ccco1,5.27
3,COc1ccc(C)cc1NC(=O)C(OC(=O)C1CC1)c1ccccc1 (stereo not drawn),-12
4,CC(NC(=O)CCNS(=O)(=O)c1cccc2nsnc12)c1ccccc1 (stereo not drawn),-8.74
5,CCn1c(SCc2c(Cl)cccc2Cl)nnc1-c1nn(-c2ccccc2)ccc1=O,-66.1
6,CC1(c2nnc(Cc3ccccc3)o2)CC(c2ccccc2)=NO1 (stereo not drawn),-18
7,COc1ccccc1NC(=O)CN1CC(=O)Nc2ccccc21,20.5
8,CCN(CC)CCNC(=O)c1cn(CC)c2ccc(S(=O)(=O)N3CCOCC3)cc2c1=O,14.6
9,COc1ccc(CN2CCN(C(c3ccc(F)cc3)c3ccc(F)cc3)CC2)c(OC)c1OC.Cl,-13.3
10,COc1ccccc1N1C(=O)CC(N2CCN(c3ccc([N+](=O)[O-])cc3)CC2)C1=O (stereo not drawn),-68.6
11,CCOc1cc(NC(=O)c2ccco2)c(OCC)cc1NC(=O)COc1ccccc1C,26.4
12,Cc1ccc(-n2cnnn2)cc1Cl,-18.8
13,Cl.N=c1sccn1CC(=O)NCCc1ccc(Cl)cc1,-26.3
14,COc1ccccc1-c1cc(C(=O)NC2CCN(C)CC2)c2ccc(Cl)c(C)c2n1,-42
15,CC(C)(C)c1cc(NC(=O)C2CCCO2)no1 (stereo not drawn),11.6
16,CCOc1cc(/C=C(\C#N)C(=O)NCC2CCCO2)ccc1O (stereo not drawn),-3.03
17,Cn1c(=O)n(C)c2cc([N+](=O)[O-])c(N3CCN(C(=O)c4cccc(F)c4)CC3)cc21,-32.7
18,O=C(NCCCNC(=O)c1ccc(-c2cccc(Cl)c2)o1)c1cnccn1,-31.8
19,Cc1ccc(-c2csc(=Nc3cccnc3)n2CCCn2ccnc2)cc1C,-70.2
20,O=C1C=C(c2cccc(CO)c2)C[C@@H](c2ccc(Cl)cc2)C1,-54.5
21,CCC(C)CCN1C(N(C)C)=NC[C@@H]1CC(C)C (stereo partly drawn),-11

row,Structure (SMILES),"hERG current change (%, negative = inhibition) at 10uM [%]"
1,Cc1ccc(CN2CCN(/N=C/c3ccccc3)CC2)cc1,-12.7
2,O=C(CCS(=O)(=O)c1cccc2nsnc12)N1CCN(c2ccccc2F)CC1,-30.3
3,Cc1cc(NC(=O)CSc2cc(Cl)ccc2Cl)n(-c2ccccc2)n1,-20.2
4,Clc1c2c(nc3ccccc13)CCC2,16.4
5,CC(C)(CN1CCCC1)NS(=O)(=O)c1ccc(Cl)cc1,29.6
6,CCn1c(NCc2cccc(OC)c2OC)nc2ccccc21,-21
7,Cc1cc(=O)oc2cc(OCC(=O)N3CCN(Cc4ccc5c(c4)OCO5)CC3)ccc12,-42.9
8,COc1ccc2cc(C(=O)OC(C)C)sc(=O)c2c1OC,2.45
9,CN1CCN(c2ccc3c(c2)S(=O)(=O)c2ccccc2C3=O)CC1,-23.4
10,Cc1cccc(C(=O)NCC(=O)NC(C)CCc2ccccc2)c1 (stereo not drawn),-0.165
11,CC1CC(C)CN(CCCNC(=O)C2CCN(c3nnc(-n4cccc4)s3)CC2)C1 (stereo not drawn),-28.3
12,CC(C)c1nnc(NC(=O)c2ccc(S(=O)(=O)N3CCOCC3)cc2)s1,6.52
13,CCN1CCCC1CNC(=O)Cn1cccc1C(=O)c1ccccc1 (stereo not drawn),-3.53
14,Cc1cc(NCCN2CCOCC2)c2ccc3ccccc3c2n1,-69.5
15,COc1ccc(N2CCN(C(=O)c3ccc(C)cc3)CC2)c([N+](=O)[O-])c1,-62.9
16,NS(=O)(=O)c1ccc(-c2cccc(/C=C3\SC(=O)NC3=O)c2)cc1,7.87
17,Cc1ccccc1OCC(O)Cn1c(NCCN(C)C)nc2c1c(=O)n(C)c(=O)n2C (stereo not drawn),-20.3
18,COc1ccccc1/C=C/C(=O)NC1CC2CCC1C2 (stereo not drawn),-3.53
19,CCCCNC(=O)C1CCN(S(=O)(=O)c2ccc3c(c2)CC(C)N3C(=O)C2CC2)CC1 (stereo not drawn),1.16
20,COc1ccc(C(=O)C2CCCN(Cc3cn(C)nc3-c3ccccc3)C2)cc1F (stereo not drawn),-72.4
21,CCOc1ccc(S(=O)(=O)N2CCCCC2)cc1NC(=O)CN1C(=O)NC(C)(c2ccccc2)C1=O (stereo not drawn),-35.5

row,Structure (SMILES),"hERG current change (%, negative = inhibition) at 10uM [%]"
1,N#Cc1ccc(CSc2nnc(-c3cccs3)n2-c2ccccc2)cc1,-72.7
2,CCN(CC)CCn1c(SCC(=O)NCCC2=CCCCC2)nc2c(sc3ccccc32)c1=O,35.5
3,COc1ccc(N2CCN(C(=O)c3cc4c(=O)n(Cc5ccccc5)ccc4nc3C)CC2)cc1,-55.2
4,COc1cc(N=CC2=C(O)c3ccccc3C2=O)cc(OC)c1,8.36
5,Oc1ccc(N2CCN(Cc3ccc(OCCCN4CCCCC4)cc3)CC2)cc1,5.11
6,CC(Sc1nnc(CNc2cccc3ccccc23)n1-c1ccccc1)C(=O)N/N=C/c1ccco1 (stereo not drawn),-10.2
7,Cc1cc(C)n2nc(C(=O)OCC(=O)Nc3ccc4c(c3)OCO4)nc2n1,-1.59
8,CCN1CCN(CCCNC(=O)c2ccc3c(c2)NC(=O)/C(=C\c2cccc(C)c2)S3)CC1,-38.6
9,CN(C(=O)COC(=O)C12CC3CC(CC(C3)C1)C2)c1c(N)n(Cc2ccccc2)c(=O)[nH]c1=O,7.54
10,Cc1cc2ncn(C(=O)N3CCCCC3)c2cc1C,3.24
11,O=C(CCC(=O)Nc1ccccc1Cl)N/N=C/c1ccccc1,16.5
12,O=C(c1ccc([N+](=O)[O-])cc1[N+](=O)[O-])N1CCCC1,5.62
13,COc1cccc(/C=N/NC(=O)CNC(=O)c2ccc3c(c2)OCCO3)c1O,-0.701
14,Cc1ccc(NC(=O)NCCN2CCN(c3ccccc3)CC2)cc1Cl,16.7
15,Cc1ccc(NC(=O)CCN2CCC(C(N)=O)CC2)cc1,17.3
16,COC(=O)c1c(NC(=O)C(C)C)sc2c1C(C(=O)OC)CC2 (stereo not drawn),11.8
17,COc1ccc(NC(=S)N(CCCN2CCN(C)CC2)Cc2cccs2)cc1,-53.4
18,O=C(NCCc1c[nH]c2ccccc12)c1ccc(Cl)cc1,-12.7
19,COc1ccc(CCC(C)Nc2cccc(C)c2)cc1 (stereo not drawn),4.48
20,Cc1ccc(NC(=S)N(CCN2CCCCC2)Cc2ccco2)cc1Cl,-51.1
21,CC(=O)c1c(N2CCN(c3ccc(F)cc3)CC2)nc(=S)n(-c2ccccc2)c1C,-75

# From publication PMC4336329 (PLoS ONE, 2015)
